# Experimental data as given in the supplement of paper PMC8728848.
# Only a selection was taken, and the strongest signals are over-represented in it overall.
# B1: B1567 (Bifidobacterium sp) (protein)
# chain: MKFTTAKKAVALTGAVAMLVSVAACGSDSGKSSQPAQDSDVKEITVWAWEPSLTQVAKDFEKETGIKVDLKNVGTNTKEYTQLDNAIEAGSGAPDVAQVEYYAVPQYAIKGNLLDITDKTSGYKDFYTPGPWASVQFAGKVYGLPMDSGPMAFFYNKEVFDKAGVDAEQIKTWDQYYDAAKKIHALGDNYYITSDTGDAGFFDSMTWLAGAKPFQTSSDGSEVTVNLTEDKGVKTFTDFWQKLLDEGLLDTKTAGWSEDWFKGMVDGTIASLFTGAWMPANLANSAADGAGKWRVTQMPTADGSTTNSENGGSSLAVLASTKKADAAYQFIEYANHGAGVATRVAGGAFPADKASLEKDSFKNATTVKNADGQDVDYFGGQKYNEVLAQAAENVSSGYQFLPFEVKARTIFGDYFGKSYTGDQKLSDGVAAWQKALQDYGKDQGFTVK
# Assays:
# Assay in all cases: glycan array binding signal (z-score within array); higher = stronger binding
# Details in all cases: glycan notation: IUPAC condensed, linker removed
# [1] = target: Fuc(a1-2)Gal(b1-3)GalNAc(a1-3)[Fuc(a1-2)]Gal(b1-4)Glc
# In short: (§1)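 Glycan array binding is given as a within-array Z-score, which can be read as non-binding when negative. The arrays, 3228 of them, came from the Consortium for Functional Glycomics database and were retained only where the protein sequence was available. Z-scores were averaged across arrays of the same protein sequence at different concentrations or buffers and across linkers.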
# [2] = target: Fuc(a1-2)Gal(b1-3)[Fuc(a1-4)]GlcNAc(b1-2)Man(a1-3)[Fuc(a1-2)Gal(b1-3)[Fuc(a1-4)]GlcNAc(b1-2)Man(a1-6)]Man(b1-4)GlcNAc(b1-4)[Fuc(a1-6)]GlcNAc(b1-4)[Fuc(a1-6)]GlcNAc
# In short: as §1
# Fuc(a1-2)Gal(b1-4)Glc6S = target: Fuc(a1-2)Gal(b1-4)Glc6S
# In short: as §1
# [3] = target: Fuc(a1-2)Gal(b1-4)GlcNAc(b1-3)GalNAc
# In short: as §1
# [4] = target: Fuc(a1-2)Gal(b1-4)[Fuc(a1-3)]GlcNAc(b1-3)Gal(b1-4)[Fuc(a1-3)]GlcNAc
# In short: as §1
# [5] = target: Fuc(a1-2)[Gal(a1-3)]Gal(b1-3)GlcNAc(b1-3)GalNAc
# In short: as §1
# [6] = target: Fuc(a1-2)[GalNAc(a1-3)]Gal(b1-4)GlcNAc(b1-2)Man(a1-3)[Fuc(a1-2)[GalNAc(a1-3)]Gal(b1-4)GlcNAc(b1-2)Man(a1-6)]Man(b1-4)GlcNAc(b1-4)GlcNAc
# In short: as §1
# [7] = target: Fuc(a1-3)[Gal(b1-4)]GlcNAc(b1-6)[Gal(b1-3)GlcNAc(b1-3)]Gal(b1-4)Glc
# In short: as §1
# Fuc(a1-4)GlcNAc = target: Fuc(a1-4)GlcNAc
# In short: as §1
# Gal(a1-3)Gal(b1-3)GlcNAc = target: Gal(a1-3)Gal(b1-3)GlcNAc
# In short: as §1
# [8] = target: Gal(a1-4)Gal(b1-4)GlcNAc(b1-2)Man(a1-3)[Gal(a1-4)Gal(b1-4)GlcNAc(b1-2)Man(a1-6)]Man(b1-4)GlcNAc(b1-4)GlcNAc
# In short: as §1
# [9] = target: Gal(b1-3)GalNAc(a1-3)[Fuc(a1-2)]Gal(b1-4)Glc
# In short: as §1
# Gal(b1-3)GlcNAc(b1-2)Man = target: Gal(b1-3)GlcNAc(b1-2)Man
# In short: as §1
# [10] = target: Gal(b1-3)[GlcNAc(b1-6)]GalNAc
# In short: as §1
# [11] = target: Gal(b1-3)[Neu5Ac(a2-6)]GlcNAc(b1-4)Gal(b1-4)Glc
# In short: as §1
# [12] = target: Gal(b1-4)GalNAc(b1-3)[Fuc(a1-2)]Gal(b1-4)GlcNAc
# In short: as §1
# Gal(b1-4)GlcNAc(b1-2)Man = target: Gal(b1-4)GlcNAc(b1-2)Man
# In short: as §1
# [13] = target: Gal(b1-4)GlcNAc(b1-2)Man(a1-6)Man(b1-4)GlcNAc(b1-4)GlcNAc
# In short: as §1
# [14] = target: Gal(b1-4)GlcNAc(b1-2)[Gal(b1-4)GlcNAc(b1-6)]Man(a1-6)[GlcNAc(b1-4)][Gal(b1-4)GlcNAc(b1-2)Man(a1-3)]Man(b1-4)GlcNAc(b1-4)GlcNAc
# In short: as §1
# [15] = target: Gal(b1-4)GlcNAc(b1-3)Gal(b1-4)Glc
# In short: as §1
# [16] = target: Gal(b1-4)GlcNAc(b1-3)Gal(b1-4)GlcNAc
# In short: as §1
# [17] = target: Gal(b1-4)GlcNAc(b1-3)Gal(b1-4)GlcNAc(b1-3)Gal(b1-4)GlcNAc
# In short: as §1
# [18] = target: Gal(b1-4)GlcNAc(b1-3)Gal(b1-4)GlcNAc(b1-3)Gal(b1-4)GlcNAc(b1-2)Man(a1-3)[Gal(b1-4)GlcNAc(b1-3)Gal(b1-4)GlcNAc(b1-3)Gal(b1-4)GlcNAc(b1-2)Man(a1-6)]Man(b1-4)GlcNAc(b1-4)GlcNAc
# In short: as §1
# [19] = target: Gal(b1-4)GlcNAc(b1-3)Gal(b1-4)GlcNAc(b1-3)Gal(b1-4)GlcNAc(b1-2)Man(a1-3)[Gal(b1-4)GlcNAc(b1-3)Gal(b1-4)GlcNAc(b1-3)Gal(b1-4)GlcNAc(b1-2)Man(a1-6)]Man(b1-4)GlcNAc(b1-4)[Fuc(a1-6)]GlcNAc
# In short: as §1
# [20] = target: Gal(b1-4)GlcNAc(b1-3)Gal(b1-4)GlcNAc(b1-3)Gal(b1-4)GlcNAc(b1-2)[Gal(b1-4)GlcNAc(b1-3)Gal(b1-4)GlcNAc(b1-3)Gal(b1-4)GlcNAc(b1-6)]Man(a1-6)[Gal(b1-4)GlcNAc(b1-3)Gal(b1-4)GlcNAc(b1-3)Gal(b1-4)GlcNAc(b1-2)Man(a1-3)]Man(b1-4)GlcNAc(b1-4)[Fuc(a1-6)]GlcNAc
# In short: as §1
# [21] = target: Gal(b1-4)GlcNAc(b1-3)Gal(b1-4)GlcNAc(b1-3)Gal(b1-4)GlcNAc(b1-3)Gal(b1-4)GlcNAc(b1-2)[Gal(b1-4)GlcNAc(b1-3)Gal(b1-4)GlcNAc(b1-3)Gal(b1-4)GlcNAc(b1-3)Gal(b1-4)GlcNAc(b1-6)]Man(a1-6)[Gal(b1-4)GlcNAc(b1-3)Gal(b1-4)GlcNAc(b1-3)Gal(b1-4)GlcNAc(b1-3)Gal(b1-4)GlcNAc(b1-2)Man(a1-3)]Man(b1-4)GlcNAc(b1-4)[Fuc(a1-6)]GlcNAc
# In short: as §1
# [22] = target: Gal(b1-4)GlcNAc(b1-3)Gal(b1-4)GlcNAc(b1-3)Gal(b1-4)GlcNAc(b1-3)Gal(b1-4)GlcNAc(b1-3)Gal(b1-4)GlcNAc(b1-3)Gal(b1-4)GlcNAc(b1-2)Man(a1-3)[Gal(b1-4)GlcNAc(b1-3)Gal(b1-4)GlcNAc(b1-3)Gal(b1-4)GlcNAc(b1-3)Gal(b1-4)GlcNAc(b1-3)Gal(b1-4)GlcNAc(b1-3)Gal(b1-4)GlcNAc(b1-2)Man(a1-6)]Man(b1-4)GlcNAc(b1-4)GlcNAc
# In short: as §1
# [23] = target: Gal(b1-4)GlcNAc(b1-3)Gal(b1-4)[Fuc(a1-3)]GlcNAc(b1-3)Gal(b1-4)[Fuc(a1-3)]GlcNAc
# In short: as §1
# Gal(b1-6)Gal = target: Gal(b1-6)Gal
# In short: as §1
# Gal3S(b1-4)Glc = target: Gal3S(b1-4)Glc
# In short: as §1
binder,measurement,setting,value
B1,glycan array binding signal (z-score),[1],-0.161
same,glycan array binding signal (z-score),[2],-0.08
same,glycan array binding signal (z-score),Fuc(a1-2)Gal(b1-4)Glc6S,-0.184
same,glycan array binding signal (z-score),[3],-0.127
same,glycan array binding signal (z-score),[4],-0.104
same,glycan array binding signal (z-score),[5],-0.097
same,glycan array binding signal (z-score),[6],0.019
same,glycan array binding signal (z-score),[7],-0.15
same,glycan array binding signal (z-score),Fuc(a1-4)GlcNAc,-0.077
same,glycan array binding signal (z-score),Gal(a1-3)Gal(b1-3)GlcNAc,-0.129
same,glycan array binding signal (z-score),[8],0.067
same,glycan array binding signal (z-score),[9],-0.013
same,glycan array binding signal (z-score),Gal(b1-3)GlcNAc(b1-2)Man,0.008
same,glycan array binding signal (z-score),[10],-0.138
same,glycan array binding signal (z-score),[11],-0.133
same,glycan array binding signal (z-score),[12],-0.08
same,glycan array binding signal (z-score),Gal(b1-4)GlcNAc(b1-2)Man,-0.12
same,glycan array binding signal (z-score),[13],-0.101
same,glycan array binding signal (z-score),[14],-0.145
same,glycan array binding signal (z-score),[15],14.9
same,glycan array binding signal (z-score),[16],0.588
same,glycan array binding signal (z-score),[17],1.4
same,glycan array binding signal (z-score),[18],0.282
same,glycan array binding signal (z-score),[19],0.333
same,glycan array binding signal (z-score),[20],0.271
same,glycan array binding signal (z-score),[21],0.348
same,glycan array binding signal (z-score),[22],1.66
same,glycan array binding signal (z-score),[23],1.8
same,glycan array binding signal (z-score),Gal(b1-6)Gal,11
same,glycan array binding signal (z-score),Gal3S(b1-4)Glc,-0.135
